Screening data: PubChem, National Center for Advancing Translational Sciences (NCATS)
Only some compounds are listed: those with a hit (about 5.7% of all), similar ones and a draw of the others.
ClpP mod = qHTS Assay for Activators of ClpP; ATP-dependent Clp protease proteolytic subunit (Bacillus subtilis (strain 168)), P80244; purified B. subtilis ClpP, FRET peptide cleavage, 20 min; Potency, µM (top dose mostly 57.5 µM), inactives show top-dose activity change, negative = active; hit rate 1.9% among 340,000; active means well fitted falling curve with a large enough effect; inconclusive means small, poorly fitted or top-dose-only effect; inactive means no such curve, though single readings can be large or run the other way; further: potency means the concentration at half of the fitted maximal effect; the source files actives as falling curves though it sought activators and does not explain the sign; nearly all actives have a fitted effect of over 65% in size
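ClpP 10 microg/mL final, pH 8 Tris/KCl buffer with BSA, glycerol, Tween-20; compound pinned in; FRET-FV substrate; RT 20 min; Ex320/Em430; ΔFRET vs ADEP 5.8 microM, DMSO, no enzyme.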
GLP1R cytotox = cytotoxicity in counter-screen for GLP-1R inverse agonists | HEK293 cAMP-luciferase reporter cells, luminescence, 24 h | Potency, µM (top dose mostly 38.3 µM), for the others: at the highest dose activity change, negative = inhibition, most hits filed as inhibitors | hit rate 0.13% among 410,000;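 further: loss of luciferase light is scored as toxicity; potency means the concentration at half of the fitted maximal effect; on the % scale 0 is the no-effect control and ±100 the full control effect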
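Cells in DMEM/10% Nu serum/1% pen-strep, 1536-well format. Pre-incubated 12 h, dosed with 23 nL compound, incubated a further 24 h. Luciferase detection, 12 min at room temp, luminescence.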
GLP1R inv ag = acts as inverse agonist at human GLP-1 receptor; P43220; HEK293 GLP-1R CRE-luciferase, luminescence, 24 h; GLP-1R form is constitutively active; Potency, µM (titrated, usually from 38.3 µM), without a hit: at the highest dose activity change, negative = inhibition, hits mostly inhibitors; hit rate 1.6% among 410,000; AID 624417; further: potency means the concentration at half of the fitted maximal effect; on the % scale 0 is the no-effect control and ±100 the full control effect; nearly all actives have a fitted effect of over 55% in size
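Using stably transfected HEK293 (constitutively active GLP-1R, cAMP-luciferase reporter), compounds were incubated 24 hr and luciferase measured by luminescence.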
GLP1R ag = GLP-1 receptor (human) agonism. P43220. HEK293 GLP-1R CRE-luciferase, luminescence, 4-6 h; cells express a hypersensitive GLP-1R form. Potency, µM (titrated, usually from 45.6 µM), inactives show at the top dose activation, hits mostly activators. hit rate 0.007% among 380,000; further: potency means the concentration at half of the fitted maximal effect; % of control where 0% means no effect
D3 antag = antagonists of human D3 dopamine receptor | max response, negative = inhibition, % | hit rate 2.5% among 360,000 | D3R cells, DiscoveRx beta-arrestin luminescence, antagonist mode; active compounds read low | P35462; in the data active means max response below about -50%; inconclusive means no clear call, values can overlap the other calls; further: on the % scale 0 is the no-effect control and ±100 the full control effect
Target sequence (P35462 whole entry, looked up): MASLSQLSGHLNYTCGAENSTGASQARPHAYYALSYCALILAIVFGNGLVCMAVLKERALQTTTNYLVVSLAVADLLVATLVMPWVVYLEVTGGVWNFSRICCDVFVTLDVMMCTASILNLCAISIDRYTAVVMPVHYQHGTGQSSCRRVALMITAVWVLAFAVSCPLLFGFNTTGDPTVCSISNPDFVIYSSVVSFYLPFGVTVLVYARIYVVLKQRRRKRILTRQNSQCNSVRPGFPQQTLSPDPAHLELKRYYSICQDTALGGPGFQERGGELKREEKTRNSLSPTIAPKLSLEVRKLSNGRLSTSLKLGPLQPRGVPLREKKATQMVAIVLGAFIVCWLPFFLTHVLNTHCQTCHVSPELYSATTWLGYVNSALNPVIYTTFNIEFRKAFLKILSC
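Cells plated overnight at 1500 cells/well, then exposed to library compounds with dopamine controls for 90 minutes at 37 degrees C. DiscoveRx reagent added for 30–60 minutes at room temperature; luminescence read, quantitative HTS format.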
DRD3 agonist = activates the human D3 dopamine receptor | P35462 | D3R DiscoveRx beta-arrestin cells, luminescence, 90 min | max activation, % | hit rate 0.58% among 410,000 | AID 652048; in the data active means max activation above about 30%; further: 0% is about no effect
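Agonist mode: compounds and dopamine controls were applied to plated cells for 90 min at 37 degrees C after an overnight attachment at 1500 cells/well. Luminescent read-out followed 30 - 60 minutes at room temperature with DiscoveRx detection reagent.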
* hit, by the source's call; u = inconclusive; x = no result shown; [ ] = remark or other dose. Unless noted, the call rests on the fitted dose curve; in most records, active means well fitted curve in the direction sought with a large enough effect; inconclusive means small, poorly fitted or top-dose-only effect, or another doubt; inactive means no such curve, though single readings can be large; an effect the other way counts as inactive or inconclusive.

SMILES	ClpP mod	GLP1R cytotox	GLP1R inv ag	GLP1R ag	D3 antag	DRD3 agonist
CC1CCCC(NC(=O)COC(=O)CCC(=O)c2cccs2)C1C (stereo unspecified)	0%	-6%	11%	-6%	-5	4
O=C(c1n[nH]c(=O)c2ccccc12)N1CCOCC1	1%	-6%	12%	4%	-59*	-6
CCOC(=O)c1ccc(-c2cccc(-c3cc(=O)oc4cc(OC)cc(OC)c34)c2)cc1	20µM*	2%	13%	9%	35	5
Cc1cc(C)cc(-n2c(SCC(=O)N3CCC(C)CC3)nc3c([nH]c4ccccc43)c2=O)c1	-25%	10%	1%	-4%	x	2
O=C(C[n+]1ccccc1Cl)c1ccc(O)c(O)c1	0%	x	x	x	x	x
CCOc1ccc(NC(=O)N2CC3CCCN3c3ccccc32)cc1 (stereo unspecified)	-4%	-6%	u	x	x	-9
CCN1C(=O)c2ccccc2C1Nc1ccc(OCCN2CCCCC2)cc1 (stereo unspecified)	x	x	x	x	x	-21
CC(C)(C)S(=O)N1Cc2cc(C(=O)N3CCOCC3)nc(-c3cccc(Br)c3)c2[C@H]1CCO (stereo partly specified)	-4%	-3%	31%	0%	9	3
Cc1ccc2nc(N(CCCN(C)C)C(=O)c3ccc(Br)s3)sc2c1	20%	u	u	13%	-53*	-10
CC(=O)c1cc(-c2ccccc2)n(CC(=O)Nc2ccc(C)cc2C)c1C	2%	2%	7%	x	x	1
O=C(NCc1ccc2c(c1)OCO2)c1nc(S(=O)(=O)Cc2ccccc2)ncc1Cl	x	-4%	u	-4%	-66*	-30
Cc1nc(-c2ccccc2)sc1C(=O)NS(=O)(=O)c1ccc(CN2CCN(c3ccccc3)CC2)cc1	-10%	-5%	2%	20%	22	6
O=C(OCc1nnc(-c2ccccc2)o1)c1ccc(CO)cc1	-1%	4%	3%	-3%	-51*	-4
O=C(c1cccs1)c1cn(CCOc2ccccc2Cl)c2ccccc12	-19%	11%	u	x	x	2
CCCCOC(=O)c1ccc(NC(=O)Cc2coc3ccc(C(C)C)cc23)cc1	-6%	u	7.9µM*	x	x	10
COCCCNC(=O)CSC1=Nc2ccccc2C2=NC(CC(=O)NCc3ccccc3)C(=O)N12 (stereo unspecified)	28µM*	9%	2%	10%	20	4
COc1ccccc1C(C[N+](=O)[O-])c1c(N)n(C)c(=O)n(C)c1=O (stereo unspecified)	1%	u	2.8µM*	-11%	0	-7
CC(=NNC(=S)N1CC2CCC(CC2)C1)c1ccncn1	-3%	u	u	1%	2	5
CC(C)n1cc(CN2CCC(n3nccc3NC(=O)Cc3ccccc3)CC2)cn1	2%	-3%	-2%	7%	-15	-18
COC(=O)c1cc(-c2cc(OC)ccc2OC)nc2c1c(=O)n(C)c(=O)n2Cc1ccccc1	x	1%	10%	11%	-79*	-29
Cc1cccc(C)c1NC(=O)CN1CCN(C/C=C/c2ccccc2)CC1	-1%	-5%	-13%	-2%	u	-2
CCCCNc1c2c(nc3c(-c4ccccc4)c(C)nn13)CCC2	742%	4%	0%	23%	-5	-31
O=c1cc(CN2CCN(Cc3ccccc3)CC2)c2ccc(O)cc2o1	x	88%	-7%	13%	6	-12
Cc1c(C)c2cc(Cl)c(O)c(CN3CCCC(C)C3)c2oc1=O (stereo unspecified)	6.3µM*	206%	-13%	-1%	u	0
Cc1ccc2nc(-c3cccc(Br)c3)cc(C(=O)NCC3CCCO3)c2c1 (stereo unspecified)	14µM*	4%	3%	2%	65	1
